MPTP block = blocks calcium-induced mitochondrial swelling. 1.4% of 360,000 active. isolated mouse mitochondria, Ca2+ swelling absorbance, 30 min. AID 602449. inhibition, % at 10 µM;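 active means inhibition of 50% or more, scaled per plate between neutral and stimulator controls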
Mdm2-MdmX inh = disrupts the human Mdm2-MdmX interaction; inhibition, % at 8 µM; SaOS-2 split-luciferase Mdm2/MdmX complementation, luminescence; AID 485346; 3% of 330,000 active;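 active means inhibition of at least 50% at 8 µM in the primary screen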
tim10-1 inh = growth inhibitors of tim10-1 mutant yeast; S. cerevisiae tim10-1 ts strain growth, BacTiter-Glo, 24 h; inhibition, % at 20 µM; 2.2% of 330,000 active; AID 463190;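 active means inhibition of at least 40%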;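 further: mutant grown at 25 °C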
tim23-1 inh = growth inhibitors of tim23-1 mutant yeast; 1.3% of 330,000 active; inhibition, % at 20 µM; S. cerevisiae tim23-1 growth, BacTiter-Glo luminescence, 24 h;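 active means growth inhibition of the mutant yeast at or above 50%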;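 further: temperature-sensitive mutant grown at 25 °C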
TIM10 inh = inhibits growth of TIM10 yeast strain; S. cerevisiae TIM10 strain growth, BacTiter-Glo luminescence, 24 h; inhibition, % at 10 µM; 1.4% of 330,000 active;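 active means inhibition of 40% or more at the single tested concentration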;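 further: wild-type TIM10 isogenic control strain grown at permissive 25 °C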
MPTP counter = mitochondrial membrane potential, counter-screen; shares compounds with MPTP block; isolated mitochondria, Rhodamine 123 fluorescence; inhibition, % at 10 µM; 78% of 5,000 active; in the data active means inhibition above about 22%
MPTP swell DR = dose response confirmation of mitochondrial permeability transition pore inhibitors | shares compounds with MPTP block | isolated mitochondria swelling, absorbance | IC50, µM | 58% of 780 active; in the data active means IC50 below about 20 µM
MPTP counter DR = MPTP inhibitor counter-screen activity, dose response. shares compounds with MPTP block. isolated mitochondria counterscreen, fluorescence read-out. IC50, µM. 49% of 780 active. AID 651564; in the data active means IC50 below about 80 µM
Numbers stand for hits; . = inactive; / = not tested or not shown; ! = not confirmed by another sample. Hits are enriched below; roughly 6.3% of the tested compounds scored in any of these assays.

SMILES	MPTP block	Mdm2-MdmX inh	tim10-1 inh	tim23-1 inh	TIM10 inh	MPTP counter	others
Cc1ccc(C(=O)C2C(=O)C3CCC2C3)cc1 (configuration not stated)	.	/	/	/	/	/
O=[N+]([O-])c1ccc(N=Nc2ccc(O)c3ccccc23)cc1	98	/	/	/	/	79
C[C@@H]1CN([C@@H](C)CO)C(=O)c2cc(Br)cnc2O[C@H]1CN(C)C(=O)c1ccncc1	.	/	/	/	/	/
O=C(Nc1cc(Sc2nc3ccccc3s2)cc([N+](=O)[O-])c1)c1ccccc1	90	.	.	.	.	73
CCc1ccc(NC(=O)C2CCN(S(=O)(=O)c3ccc4c(c3)NC(=O)C(C)S4)CC2)cc1 (configuration not stated)	98	.	.	.	.	97
CCN(CC)S(=O)(=O)c1ccc(Oc2ccc(S(=O)(=O)N(CC)CC)cc2)cc1	97	.	.	.	.	89
C/C(=N\OCc1nc2ccccc2c(=O)n1/N=C/c1cc([N+](=O)[O-])ccc1O)c1ccccc1	74	.	.	.	.	51
CN(C)/C=C1\C(=O)Nc2ccccc21	.	.	.	.	.	/
Cc1cccc(NCC(=O)N/N=C\c2c[nH]c3ccccc23)c1	.	.	.	.	.	/
CC(C)(C)c1ccc(CSc2nc(N)cc(=O)[nH]2)cc1	67	.	.	.	.	76
O=C(NCc1ccc2c(c1)OCO2)c1nn(-c2ccccc2)c(=O)c2ccccc12	.	.	.	.	.	/
CC(C)(C)OC(=O)N1CCC[C@@H]1C(=O)N1CCC[C@@H]1C(=O)NCc1ccccc1Cl	.	/	/	/	/	/
COc1cc(/C=C/C(=O)OCC(=O)c2ccc[nH]2)ccc1O	.	/	/	/	/	/
S=C(NCCc1ccccn1)Nc1cc(Cl)cc(Cl)c1	60	.	.	.	.	77
S=C(NCCc1ccccc1)Nc1ccc(Cl)cc1	100	.	.	.	.	90
Cc1ccc(-n2cc(CNCCc3ncc(C)[nH]3)c(-c3ccc(F)cc3)n2)cc1	91	.	.	.	.	.	MPTP swell DR=4.2;MPTP counter DR=57
COC(=O)c1cn(-c2ccccc2)nc1-c1ccccc1	.	.	.	.	.	/
O=C(NCC(c1ccco1)N1CCc2ccccc21)c1ccccc1F (configuration not stated)	.	.	.	.	.	/
O=C(C[n+]1cnn(CC(=O)c2ccc(Cl)cc2Cl)c1)c1ccc([N+](=O)[O-])cc1	58	/	/	/	/	.	MPTP swell DR=7.1;MPTP counter DR=.
O=C(CSc1nc2ccc([N+](=O)[O-])cc2[nH]1)NC1CCCCCC1	95	.	.	.	.	80
CN(CCc1ccccc1)C(CCc1ccccc1)C(=O)Nc1ccc2c(c1)OCCO2 (configuration not stated)	.	/	/	/	/	/
CCCCCCCCCCCCCCCC[n+]1ccccc1	53!	/	/	/	/	107
Cc1ccc(CNC(=O)Nc2nnc([C@@H]3C[C@H](O)[C@@H](CO)O3)s2)cc1	.	/	/	/	/	/
Fc1ccc(-n2cc(CNCCc3ccccn3)c(-c3ccccc3Cl)n2)cc1	72	.	.	.	.	.	MPTP swell DR=9.8;MPTP counter DR=48
Fc1ccc(NC(=S)SCc2ccc3c(c2)OCO3)cc1F	76	/	/	/	/	94
CCOc1cc(CNCc2ccncc2)cc(Br)c1OCc1ccc(F)cc1	98	.	.	.	.	.	MPTP swell DR=8.4;MPTP counter DR=26
CC1(C(=O)Nc2ccc3c(c2)OCCO3)CCC(=O)N1C1CC1 (configuration not stated)	.	/	/	/	/	/
Cc1cccc(NC(=O)CNC(=O)c2cc(S(=O)(=O)N(C)C)ccc2N2CCCC2)c1C	.	/	/	/	/	/
CC(=O)NS(=O)(=O)c1ccc(NC(=O)/C=C/c2cn(-c3ccccc3)nc2-c2ccccc2)cc1	.	.	.	.	.	/
